PubChem BioAssay (Tox21)
Records with an inconclusive call do not appear. Calls of active or inactive are those of the source. Unless noted, calls follow the shape of the full dose curve.

Experiments:
[1] = Nuclear factor erythroid 2-related factor 2/antioxidant responsive element (Nrf2/ARE) small molecule agonists: qHTS cell viability counter screen in human keratinocytes (AID 1919968; active = well fitted curve in the direction sought with a large enough effect in the repeat runs; an effect the other way counts as inactive or inconclusive; also: nearly all actives have a fitted effect of over 55% in size)
Summary of the method: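 Viability counter-screen: KeratinoSens reporter cells, DMSO-delivered compounds, 23 h at 37 C, CellTiter-Fluor fluorescence.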

[2] = biological target: Gonadotropin-releasing hormone receptor (Homo sapiens) (UniProt P30968); experiment: Human gonadotropin-releasing hormone receptor (GnRHR) small molecule agonists, calcium flux assay in GnRHR-HEK293 cells (AID 1920063); also: nearly all actives have a fitted effect of over 35% in size
Chain of Gonadotropin-releasing hormone receptor (Homo sapiens) (P30968 whole entry, looked up): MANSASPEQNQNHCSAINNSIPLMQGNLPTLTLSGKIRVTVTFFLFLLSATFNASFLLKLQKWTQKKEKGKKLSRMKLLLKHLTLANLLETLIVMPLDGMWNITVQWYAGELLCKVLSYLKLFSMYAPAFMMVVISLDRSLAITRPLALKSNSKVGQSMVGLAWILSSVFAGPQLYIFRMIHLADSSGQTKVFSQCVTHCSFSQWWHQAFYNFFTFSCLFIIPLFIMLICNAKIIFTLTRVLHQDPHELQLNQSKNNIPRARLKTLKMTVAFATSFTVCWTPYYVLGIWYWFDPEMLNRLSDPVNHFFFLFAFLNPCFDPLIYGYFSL
Summary of the method: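 Tox21-format agonist screen using human GnRHR-expressing HEK293 cells and a fluorescent calcium dye; kinetic 3-min fluorescence reading after compound addition, 15-point concentration series run in triplicate.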

[3] = biological target: KiSS-1 receptor (Homo sapiens) (UniProt Q969F8); experiment: Human kisspeptin (KISS1R) small molecule agonists, calcium flux assay in KISS1R-HEK293 cells (AID 1920064; active = well fitted curve in the direction sought with a large enough effect in the repeat runs; an effect the other way counts as inactive or inconclusive)
Chain of KiSS-1 receptor (Homo sapiens) (Q969F8 whole entry, looked up): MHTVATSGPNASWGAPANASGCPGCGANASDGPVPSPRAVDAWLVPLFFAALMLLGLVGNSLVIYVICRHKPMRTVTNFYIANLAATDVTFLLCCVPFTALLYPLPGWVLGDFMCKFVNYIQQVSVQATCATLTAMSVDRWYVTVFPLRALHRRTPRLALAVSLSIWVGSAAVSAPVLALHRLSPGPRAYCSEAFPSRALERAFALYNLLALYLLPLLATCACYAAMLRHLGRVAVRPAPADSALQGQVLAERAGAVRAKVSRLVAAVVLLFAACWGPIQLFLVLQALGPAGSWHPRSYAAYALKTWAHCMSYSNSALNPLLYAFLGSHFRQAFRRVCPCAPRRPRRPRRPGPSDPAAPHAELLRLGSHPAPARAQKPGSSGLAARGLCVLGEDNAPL
Summary of the method: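 Intracellular calcium mobilization in KISS1R-HEK293 cells was recorded by fluorescence (Ex/Em 480/540) for 3 min following compound addition to cells pre-loaded 1 h with calcium dye.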

[4] = G protein-coupled receptor (GPCR) small molecule agonists, calcium flux assay: HEK293 wild type cell line counter screen (AID 1920065)
Summary of the method: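 In this agonist-mode screen, ATP is the positive control and DMSO the vehicle. Cells grow 18 h before a 1 h dye incubation at 37 C; signal is taken at Ex/Em 480/540 over 3 min.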

[5] = p53 small molecule agonists, cell-based qHTS assay with human liver microsomes: qHTS cell viability counter screen (AID 1963579); also: nearly all actives have a fitted effect of over 45% in size; also: potency is read from the fitted curve at half-maximal effect
Summary of the method: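 p53RE-bla cells, 4,000/well, dosed 5 hours after plating, with human liver microsomes (0.5 mg/mL final) plus NADPH (0.5 mg/mL final), 16 hours at 37 C. Viability read as CellTiter-Glo luminescence after 30 min at room temperature.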

[6] = p53 small molecule agonists, cell-based qHTS assay with rat liver microsomes: qHTS cell viability counter screen (AID 1963580); also: nearly all actives have a fitted effect of over 45% in size
Summary of the method: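 HCT-116 p53RE-bla, 4,000 cells/well, 5 h pre-incubation; cpd + rat liver microsomes 0.5 mg/mL + NADPH 0.5 mg/mL (final); 16 h, 37 C; CellTiter-Glo, 30 min RT; luminescence.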

[7] = biological target: 5-hydroxytryptamine receptor 2A (Homo sapiens) (UniProt P28223); experiment: 5-hydroxytryptamine receptor 2A (HTR2A) small molecule agonists, cell-based qHTS assay (AID 1963587); also: nearly all actives have a fitted effect of over 30% in size
Chain of 5-hydroxytryptamine receptor 2A (Homo sapiens) (P28223 whole entry, looked up): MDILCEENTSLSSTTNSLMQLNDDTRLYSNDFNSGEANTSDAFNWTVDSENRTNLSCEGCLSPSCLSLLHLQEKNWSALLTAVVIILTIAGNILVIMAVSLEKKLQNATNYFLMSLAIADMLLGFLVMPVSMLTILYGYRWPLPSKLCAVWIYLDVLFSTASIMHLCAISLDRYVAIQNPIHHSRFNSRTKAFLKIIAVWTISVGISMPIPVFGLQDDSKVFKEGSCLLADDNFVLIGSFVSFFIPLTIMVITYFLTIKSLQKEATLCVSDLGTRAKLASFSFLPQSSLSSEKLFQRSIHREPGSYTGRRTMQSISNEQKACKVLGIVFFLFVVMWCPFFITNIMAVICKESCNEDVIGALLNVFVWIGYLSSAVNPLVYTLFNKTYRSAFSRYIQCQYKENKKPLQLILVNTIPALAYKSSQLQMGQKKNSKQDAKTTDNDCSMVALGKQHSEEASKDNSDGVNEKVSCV
Summary of the method: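 Kinetic calcium-flux fluorescence (2 min, 1 sec intervals) after compound addition in agonist mode. HTR2A-CHO cells were cultured 18 h, then dye-loaded 1 h at 37 C.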

[8] = biological target: Muscarinic acetylcholine receptor M1 (Homo sapiens) (UniProt P11229); experiment: Cholinergic receptor muscarinic 1 (CHRM1) small molecule agonists, cell-based qHTS assay (AID 1963589); also: nearly all actives have a fitted effect of over 35% in size
Chain of Muscarinic acetylcholine receptor M1 (Homo sapiens) (P11229 whole entry, looked up): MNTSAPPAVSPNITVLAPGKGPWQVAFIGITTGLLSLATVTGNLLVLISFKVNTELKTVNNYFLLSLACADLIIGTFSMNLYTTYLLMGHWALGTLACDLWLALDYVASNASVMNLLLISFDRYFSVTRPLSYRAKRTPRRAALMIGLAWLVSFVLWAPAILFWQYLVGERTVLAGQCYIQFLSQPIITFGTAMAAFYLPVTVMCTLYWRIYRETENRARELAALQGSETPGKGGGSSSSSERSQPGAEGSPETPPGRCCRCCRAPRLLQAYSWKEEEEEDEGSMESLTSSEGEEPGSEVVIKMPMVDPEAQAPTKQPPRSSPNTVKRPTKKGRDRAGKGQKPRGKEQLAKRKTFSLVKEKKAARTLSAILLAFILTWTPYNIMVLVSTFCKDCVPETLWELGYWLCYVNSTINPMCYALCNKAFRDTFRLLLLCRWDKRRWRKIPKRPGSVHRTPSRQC
Summary of the method: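 Stable CHRM1-CHO cells (human receptor) were incubated 18 h, dye-loaded for 1 h at 37 C and exposed to test compounds for agonist activity, with calcium-dependent fluorescence followed kinetically.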

[9] = cAMP Responsive Elements (CRE) small molecule agonists, cell-based qHTS assay (AID 1963590)
Summary of the method: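 FRET-based beta-lactamase readout (LiveBLAzer B/G, 2 h RT) quantified CRE activation in HEK 293T CRE-bla cells after 3 h treatment with DMSO-dissolved compounds.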

[10] = cAMP Responsive Elements (CRE) small molecule antagonists, cell-based qHTS assay (AID 1963591; active = well fitted inhibition curve with a large enough effect in the signal ratio in the repeat runs, not every such curve was filed as active; the % refers to the signal ratio; also: potency is read from the fitted curve at half-maximal effect)
Summary of the method: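 qHTS in CRE-bla HEK 293T cells: compound in DMSO, then 0.25 uM NKH477 (final), 3 h at 37 °C/5% CO2; beta-lactamase FRET read-out after 2 h substrate incubation.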

[11] = biological target: D(2) dopamine receptor (Homo sapiens) (UniProt P14416); experiment: Dopamine D2 receptor (DRD2) small molecule agonists, cell-based qHTS assay (AID 1963594); also: nearly all actives have a fitted effect of over 35% in size
Chain of D(2) dopamine receptor (Homo sapiens) (P14416 whole entry, looked up): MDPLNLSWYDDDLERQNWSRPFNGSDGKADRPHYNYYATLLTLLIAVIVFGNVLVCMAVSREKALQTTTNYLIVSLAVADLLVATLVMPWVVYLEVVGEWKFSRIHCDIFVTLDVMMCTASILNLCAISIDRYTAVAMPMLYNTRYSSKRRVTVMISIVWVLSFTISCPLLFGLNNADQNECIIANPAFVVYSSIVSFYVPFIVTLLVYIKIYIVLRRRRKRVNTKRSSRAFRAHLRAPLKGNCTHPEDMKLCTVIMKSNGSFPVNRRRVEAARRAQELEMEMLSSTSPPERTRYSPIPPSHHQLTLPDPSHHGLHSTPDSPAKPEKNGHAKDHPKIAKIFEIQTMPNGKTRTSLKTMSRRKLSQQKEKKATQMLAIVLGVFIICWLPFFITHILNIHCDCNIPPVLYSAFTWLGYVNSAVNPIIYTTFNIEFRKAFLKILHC
Summary of the method: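 cAMP accumulation in DRD2-HEK293 cells measured by HTRF after 1 h detection; compounds added 10 min before NKH477 (200nM […]) forskolin-analogue stimulation, 30 min at room temperature, with Ro20-1724 present at 0.1 mM final.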

[12] = biological target: 5-hydroxytryptamine receptor 2A (Homo sapiens) (UniProt P28223); experiment: 5-hydroxytryptamine receptor 2A (HTR2A) small molecule antagonists, cell-based qHTS assay (AID 1963586); also: nearly all actives have a fitted effect of over 45% in size
Summary of the method: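 Antagonist-mode intracellular calcium assay: DOI (4 nM) added after 5 min compound pre-incubation at room temperature to dye-loaded HTR2A-CHO cells. Fluorescence followed for 3 min, sampled every second.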

[13] = biological target: Muscarinic acetylcholine receptor M1 (Homo sapiens) (UniProt P11229); experiment: Cholinergic receptor muscarinic 1 (CHRM1) small molecule antagonists, cell-based qHTS assay (AID 1963588); also: nearly all actives have a fitted effect of over 40% in size
Summary of the method: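 CHRM1-CHO calcium-flux assay, antagonist mode. Cells were seeded 18 h, dye-loaded 1 h at 37 C and given compound for 5 min at RT, then acetylcholine was added at 50nM. FDSS fluorescence was read 3 min; 15 concentrations, three runs.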

[14] = biological target: Beta-2 adrenergic receptor (Homo sapiens) (UniProt P07550); experiment: Adrenergic beta2 receptor (ADRB2) small molecule antagonists, cell-based qHTS assay (AID 1963592); also: series mostly up to about 92 µM; nearly all actives have a fitted effect of over 50% in size
Chain of Beta-2 adrenergic receptor (Homo sapiens) (P07550 whole entry, looked up): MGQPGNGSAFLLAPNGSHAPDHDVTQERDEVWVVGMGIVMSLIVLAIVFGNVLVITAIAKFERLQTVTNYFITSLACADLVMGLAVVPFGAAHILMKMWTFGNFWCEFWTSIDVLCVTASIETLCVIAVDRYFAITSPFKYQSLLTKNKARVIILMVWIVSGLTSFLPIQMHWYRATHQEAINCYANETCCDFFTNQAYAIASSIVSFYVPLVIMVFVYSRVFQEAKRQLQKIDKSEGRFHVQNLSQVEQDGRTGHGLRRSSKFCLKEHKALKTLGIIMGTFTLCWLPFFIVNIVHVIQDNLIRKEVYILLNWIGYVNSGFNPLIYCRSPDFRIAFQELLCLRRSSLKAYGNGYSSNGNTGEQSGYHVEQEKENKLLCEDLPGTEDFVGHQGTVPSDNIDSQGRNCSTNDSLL
Summary of the method: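 Cells (CHO, stable ADRB2 overexpression) incubated 18-20hr at 37C; compounds added from DMSO; agonist mix (1nM isoproterenol, 100uM IBMX, 25uM Ro-20-1724) added; 0.5hr RT; d2-cAMP and anti-cAMP-cryptate added; 1hr RT; 665/615 nm read.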

[15] = biological target: Beta-2 adrenergic receptor (Homo sapiens) (UniProt P07550); experiment: Adrenergic beta2 receptor (ADRB2) small molecule agonists, cell-based qHTS assay (AID 1963593);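 also: CHO cells stably overexpressing human ADRB2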
Summary of the method: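 CHO cells stably over-expressing ADRB2 were plated overnight at 37C, then dosed with compounds plus a stimulation mix containing 100uM IBMX and 25uM Ro-20-1724 for 0.5hr at room temperature. cAMP was measured by HTRF competition, 1hr.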

[16] = biological target: D(2) dopamine receptor (Homo sapiens) (UniProt P14416); experiment: Dopamine D2 receptor (DRD2) small molecule antagonists, cell-based qHTS assay (AID 1963595; active = well fitted inhibition curve with a large enough effect in the signal ratio in the repeat runs, with a control signal flat; the % refers to the signal ratio)
Summary of the method: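 Human DRD2 antagonist qHTS measuring cAMP by HTRF. The cells are exposed to compound for 10 min, then to NKH477 (200 nM) and quinpirole (12 nM) for 30 min at RT, with Ro20-1724 (0.1 mM) present throughout.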

[17] = p53 small molecule agonists, cell-based qHTS assay: qHTS cell viability counter screen (AID 1963581); also: nearly all actives have a fitted effect of over 45% in size
Summary of the method: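 Compounds are pinned onto HCT-116 p53RE-bla cells and left 16 h at 37 C. Following the reporter FRET read, ATP is quantified by CellTiter-Glo luminescence after 30 min at room temperature.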

[18] = p53 small molecule agonists, cell-based qHTS assay with human liver microsomes (AID 1963577)
Summary of the method: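 p53RE-bla cells, 4,000/well, compound added after 5 h, with human liver microsomes 0.5 mg/mL and NADPH 0.5 mg/mL final; 16 h at 37 C, then LiveBLAzer 2 h RT, fluorescence.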

[19] = p53 small molecule agonists, cell-based qHTS assay with rat liver microsomes (AID 1963578)
Summary of the method: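 p53RE-bla cells, 4,000/well, pre-incubated 5 h, then given compounds plus rat liver microsomes (0.5 mg/mL final) and NADPH (0.5 mg/mL final). Incubation 16 h at 37 C; beta-lactamase reporter read by LiveBLAzer fluorescence after 2 h at room temperature.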

[20] = p53 small molecule agonists, cell-based qHTS assay (AID 1963582; active = well fitted activation curve with a large enough effect in the signal ratio in the repeat runs, not every such curve was filed as active; the % refers to the signal ratio)
Summary of the method: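 Agonist activity was scored from beta-lactamase FRET fluorescence in p53RE-bla cells treated 16 h at 37 C with compounds in DMSO, substrate incubation being 2 h at room temperature.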

Measured: Potency

CCOC(=O)c1ccc(N(C)C)cc1
inactive: [1] | [2] | [3] | [4] | [5] | [6] | [7] | [8] | [9] | [10] | [11]

CC(C)(C)c1ccc(OCC2CO2)cc1 (configuration not stated)
inactive: [1] | [2] | [3] | [4] | [5] | [12] | [7] | [13] | [8] | [10] | [14] | [15] | [11] | [16]

CN(C)CCC(c1ccc(Cl)cc1)c1ccccn1 (configuration not stated)
inactive: [1] | [2] | [3] | [4] | [17] | [9] | [10] | [14] | [15] | [11] | [16]

CC(C)O
inactive: [1] | [2] | [3] | [4] | [5] | [17] | [12] | [7] | [13] | [8] | [10] | [14] | [11] | [16]

CCCCCCCC#N
active: [5] 32.4 µM
inactive: [1] | [2] | [3] | [4] | [17] | [12] | [7] | [13] | [8] | [9] | [10] | [14] | [15] | [11] | [16]

O=S(=O)(c1cccc2cnccc12)N1CCCNCC1
inactive: [1] | [2] | [3] | [4] | [17] | [12] | [7] | [13] | [8] | [9] | [14] | [15] | [16]
active: [10] 29.8 µM

CCC(CC)Nc1ccc(C)c(C)c1
inactive: [1] | [2] | [3] | [4] | [6] | [17] | [12] | [7] | [13] | [8] | [9] | [10] | [14] | [11] | [16]

O=C(O)c1cc(C(=O)O)cc(C(=O)O)c1
inactive: [1] | [2] | [3] | [18] | [19] | [5] | [6] | [17] | [20] | [12] | [7] | [13] | [8] | [9] | [10] | [15] | [16]

O=[N+]([O-])c1ccc(O)c2ncccc12
inactive: [1] | [2] | [3] | [4] | [17] | [20] | [12] | [7] | [13] | [8] | [9] | [14] | [15] | [11] | [16]
